NR5A2 inv ag = LRH-1 (NR5A2) inverse agonists, primary screen, cell-based, luminescence, HEK293T, StAR-luciferase reporter | AID 602396, 2012 | Nuclear receptor subfamily 5 group A member 2 (Homo sapiens), O00482 | LRH-1 transfected, 24 h | inhibition, % at 3.6 µM | 360,000 tested, 0.13% active;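 active = inhibition above the mean inhibition of all tested compounds plus 3 SD, cut at about 73% in these data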;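 also: 0% = DMSO wells and 100% = reporter-only cells lacking LRH-1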
NCOA2 inhibitor = inhibition of GAL4-SRC2 driven luciferase reporter, primary screen, SRC2 inhibitor project, cell-based, luminescence | Nuclear receptor coactivator 2 (Homo sapiens), Q15596 | HEK293 GAL4-SRC2 luciferase reporter | inhibition, % at 9 µM | 370,000 tested, 0.17% active | AID 651957, 2012;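 active = inhibition above the mean inhibition of all tested compounds plus 3 SD, set per campaign, cut at about 52% in these data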;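 also: 0% = DMSO treated cells and 100% = cells given Gossypol at 36 µM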
NCOA1 inh = SRC1 coactivator transcriptional activity inhibitors, primary screen, cell-based, luminescence; Nuclear receptor coactivator 1 (Homo sapiens), Q15788; HEK293 GAL4-SRC1 luciferase reporter; inhibition, % at 3.6 µM; 360,000 tested, 0.12% active;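 active = inhibition above the campaign mean plus 3 SD, with each screening campaign given its own cutoff, cut at about 60% in these data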;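 also: 0% = DMSO treated cells and 100% = gossypol at 36 µM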
NR2F2 inh = NR2F2 transcriptional activity inhibitors, primary screen, cell-based, luciferase reporter, HEK293T, luminescence | HEK293T NGFI-A luciferase reporter | inhibition, % at 8.6 µM | 370,000 tested, 0.7% active;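 active = inhibition above a per-plate cutoff, mean inhibition of test wells between control levels plus 3 SD, cut at about 38% in these data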;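 also: cells cotransfected with COUP-TFII expression vector driving the NGFI-A reporter; 0% = median of COUP-TF2 test wells and 100% = reporter-only cells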
Target sequence (P24468 whole entry, looked up): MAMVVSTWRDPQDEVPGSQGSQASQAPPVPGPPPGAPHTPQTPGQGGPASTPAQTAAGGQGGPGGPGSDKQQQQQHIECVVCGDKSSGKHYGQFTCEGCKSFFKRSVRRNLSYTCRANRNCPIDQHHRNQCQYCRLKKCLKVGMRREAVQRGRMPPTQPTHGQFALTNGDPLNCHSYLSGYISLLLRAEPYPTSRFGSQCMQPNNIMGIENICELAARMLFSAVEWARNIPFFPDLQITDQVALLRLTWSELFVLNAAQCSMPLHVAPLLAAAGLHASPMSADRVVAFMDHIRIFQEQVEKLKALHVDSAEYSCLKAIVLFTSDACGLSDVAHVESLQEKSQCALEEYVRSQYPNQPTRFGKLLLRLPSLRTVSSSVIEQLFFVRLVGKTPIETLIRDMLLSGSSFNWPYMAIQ
NCOA3 inh = SRC3 coactivator transcriptional activity inhibitors, primary screen, cell-based, luminescence; Nuclear receptor coactivator 3 (Homo sapiens), Q9Y6Q9; HEK293 GAL4-SRC3 luciferase reporter; inhibition, % at 3.6 µM; 360,000 tested, 0.17% active; AID 588352, 2011;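 active = inhibition above a per-campaign cutoff, the mean of all compounds plus 3 SD, cut at about 60% in these data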;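 also: 0% = DMSO-treated cells and 100% = gossypol-treated cells at 36 µM; higher means less SRC3-driven luciferase light from the GAL4 reporter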
GalR3 antag = GalR3 antagonists in HEK293 cells, primary screen, cell-based, fluorescence readout; HEK293 GalR3-CNG cAMP membrane potential fluorescence; galR3 body fused to GalR1 C-terminus; AID 651719, 2012; 360,000 tested, 0.44% active; inhibition, % at 3 µM; Galanin receptor type 3 (Homo sapiens), O60755;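 active = inhibition above the screen-wide average plus 3 SD, cut at about 13% in these data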;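 also: forskolin and galanin both at EC90 stimulate the cells; cAMP rise reported by CNG channel membrane potential dye signal; 0% = forskolin plus galanin with DMSO and 100% = forskolin alone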
Target sequence (O60755 1-299 limits assumed): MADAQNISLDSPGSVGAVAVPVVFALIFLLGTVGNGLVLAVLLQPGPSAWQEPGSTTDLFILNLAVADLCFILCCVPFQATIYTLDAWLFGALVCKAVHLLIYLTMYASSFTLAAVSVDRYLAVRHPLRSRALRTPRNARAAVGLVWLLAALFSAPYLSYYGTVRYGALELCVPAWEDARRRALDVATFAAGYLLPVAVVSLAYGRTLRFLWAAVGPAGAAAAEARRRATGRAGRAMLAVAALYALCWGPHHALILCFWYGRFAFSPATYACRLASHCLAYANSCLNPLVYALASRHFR
VP16 Luc counter = Gal4-VP16 luciferase reporter inhibitors, counter-screen for COUP-TFII antagonist project, cell-based, luminescence, HEK293. 2,500 tested, 25% active. AID 687007, 2013. shares compounds with NR2F2 inh. inhibition, % at 8.5 µM; in the data active = inhibition above about 13%
NR2F2 inh conf = NR2F2 transcriptional activity inhibitors, confirmation, cell-based, luciferase reporter, HEK293, triplicate | 2,500 tested, 45% active | shares compounds with NR2F2 inh | inhibition, % at 8.5 µM | HEK293 NGFI-A luciferase reporter, luminescence;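 active = mean inhibition over three repeats above a set limit taken from the earlier primary screen, cut at about 38% in these data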;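 also: 100% = cells given the luciferase reporter alone without the COUP-TF2 vector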
* marks the source's active call; other numbers are inactive results; / = no result shown. An excerpt weighted towards active compounds, which were near 1.1% of everything screened.

SMILES	NR5A2 inv ag	NCOA2 inhibitor	NCOA1 inh	NR2F2 inh	NCOA3 inh	GalR3 antag	VP16 Luc counter	NR2F2 inh conf
CC(C)(C)c1ccc(C(=O)O)c(C(=O)c2ccc(C(=O)O)cc2)c1	-19.3	-8.2	8.7	-3.7	21.2	-5.0	/	/
C=CCN1C[C@H](COC(=O)c2cccc(OC)c2)Oc2cccc(F)c2S1(=O)=O	/	5.4	/	-4.4	/	-8.6	/	/
Cc1cc(/C=C2\SC(=S)N(C)C2=O)c(C)n1-c1ccc(O)cc1	72.1	72.6*	80.2*	83.6*	80.6*	10.7	68.2*	98.5*
CC(C)[C@H](NC(=O)c1ccco1)C(=O)N1CCC[C@H]1C(=O)NCc1ccccc1	/	2.7	/	-10.7	/	-1.6	/	/
CC[C@H]1CN2CCc3cc(OC)c(OC)cc3C2C[C@@H]1C[C@H]1NCCc2cc(OC)c(OC)cc21 (stereo partly drawn)	103.9*	70.3*	95.9*	91.9*	95.4*	/	9.6	84.2*
COC(=O)[C@]12C[C@H](CC(=O)NCC34CC5CC(CC(C5)C3)C4)C(=O)N(CCc3ccc(OC)c(OC)c3)C1=C[C@H](C(C)C)O[C@@H]2C1CC1	/	1.5	/	27.3	/	/	/	/
CCc1ccccc1NC(=O)CN(C)S(=O)(=O)c1ccc(-c2ccc(=O)[nH]n2)s1	7.7	8.2	-77.7	-8.3	-20.3	-3.7	/	/
COc1ccc(/C=C/C(=O)Nc2ccccc2C(=O)O)cc1OC	36.6	33.6	38.4	59.6*	49.0	-4.0	-17.2	35.3
CCOC(=O)c1c(CN2CCN(CCO)CC2)n(-c2ccccc2)c2cc(Br)c(O)cc12	1.5	15.8	-24.8	42.8*	-3.1	1.6	2.5	-4.4
CCOC(=O)c1ccc(N=CC2=C(O)CC(C)(C)CC2=O)cc1	-21.4	3.5	-8.5	-11.5	4.4	6.5	/	/
Cc1ccc(C2CC(C(F)(F)F)n3nc(C(=O)NCc4c(C)nn(C)c4C)c(Cl)c3N2)cc1 (stereo not drawn)	23.3	20.8	26.1	45.3*	33.3	-3.4	-0.5	23.2
CC(C)(C)c1ccc(NC(=O)c2cc(C3CCCN(S(=O)(=O)c4cccc5cccnc45)C3)on2)cc1 (stereo not drawn)	1.3	-6.2	4.8	-11.1	14.3	-9.0	/	/
COc1ccc(/C=C/C(=O)C(C(N)=O)=C2SCCS2)cc1	-20.1	-10.6	-30.8	-12.1	-21.5	-1.2	/	/
C=CCN1C(=O)c2n[nH]c(COC)c2C1c1ccc(F)cc1 (stereo not drawn)	/	-27.6	/	-0.4	/	-6.3	/	/
Cc1cc2c(=Cc3ccc(N(C)C)cc3)c3ccccc3n2[n+]1C	75.7*	-41.1	52.7	75.3*	61.5	1.4	11.6	63.5*
COCCn1c(C)cc(C(=O)CSc2ccc(NC(C)=O)cc2)c1C	-1.2	-18.8	-9.5	-12.8	-12.7	-2.4	/	/
O=C1CSC(c2cccs2)N1c1nncs1 (stereo not drawn)	/	-43.3	/	-6.4	/	-2.3	/	/
Clc1ccc(-n2ncc3c(N4CCCCCC4)ncnc32)cc1	78.5*	69.9*	80.9*	91.5*	80.4*	6.6	80.3*	99.7*
O=C(NCc1cccnc1)/C(=C\c1ccc(-c2cccc(Cl)c2)o1)S(=O)(=O)c1ccccc1	68.0	63.0*	6.5	42.5*	82.1*	-6.1	20.6*	37.3
O=C(N[C@@H]1CCCc2c1cnn2-c1ccc(F)cc1F)c1ccccn1	/	/	/	38.3*	/	/	-6.8	6.5
Cc1c(C(=O)NCc2ccc(C(F)(F)F)cc2)sc(=O)n1Cc1ccc(S(=O)(=O)N(C)C)cc1	28.5	16.9	6.0	41.9*	7.1	-7.8	-3.9	20.8
COc1cc(NC(=O)c2cccs2)c(C(=O)OCC(=O)c2cc(C)n(-c3ccccc3)c2C)cc1OC	1.7	56.8*	10.6	64.6*	26.6	2.1	18.2*	36.7
CCOc1ccc(OCC)c(NC(=O)C2CCCN2S(=O)(=O)c2cccc3cccnc23)c1 (stereo not drawn)	6.7	-38.1	11.8	40.5*	24.1	4.3	0.8	12.2
COc1ccc(CN(CCN2CCOCC2)C(=O)c2cc(F)ccc2C)cc1OC	/	19.8	/	-11.4	/	/	/	/
CCCn1nc(C(=O)Nc2ccc3nc(N4CCOCC4)sc3c2)ccc1=O	35.2	13.6	0.7	43.2*	11.4	-6.0	9.9	36.3
SMILES	NR5A2 inv ag	NCOA2 inhibitor	NCOA1 inh	NR2F2 inh	NCOA3 inh	GalR3 antag	VP16 Luc counter	NR2F2 inh conf
C[C@H](CO)N1C[C@H](C)[C@@H](CN(C)C(=O)Nc2ccc(-c3cccs3)cc2)OCc2cn(nn2)CCCC1=O	/	-3.9	/	-7.9	/	-2.9	/	/
COc1ccc(S(=O)(=O)N2CCN(CCOc3ccc(Br)cc3)CC2)cc1OC	6.9	31.1	15.9	60.4*	6.8	-5.2	-13.3	27.1
c1ccc2c(-c3cnc4cccnn34)cncc2c1	1.7	9.9	-54.5	-6.4	16.6	-2.0	/	/
COC(=O)c1ccc(Cn2ccc3ccc(-c4ccc5ccn(C(=O)c6cccc(OC)c6)c5c4)cc32)cc1	/	-4.7	/	-8.2	/	/	/	/
Cc1sc2cc3c(c(C(=O)c4ccccc4)[n+]2c1C)-c1cccc2cccc-3c12	/	-18.7	/	60.1*	/	-0.8	22.1*	55.0*
Cc1ccccc1-c1nnn(CC(=O)Nc2ccc3c(c2)OCO3)n1	-10.7	-0.8	4.6	-10.5	5.5	-6.9	/	/
Cc1ccc(C2C(C#N)=C(N)Oc3cc4c(cc32)OCO4)cc1 (stereo not drawn)	13.5	-10.2	-9.5	1.3	-2.1	0.9	/	/
CC(=O)c1c(C)[nH]c(C(=O)OCC(=O)Nc2cccc(S(=O)(=O)N3CCCC3)c2)c1C	46.2	19.4	36.1	65.6*	40.6	-10.7	-14.6	36.2
O=C(/C=C/c1ccccc1)CCN1CCOCC1	-14.9	-7.7	-41.3	-5.8	-4.3	-5.2	/	/
COc1c(C(O)CC(C)C)ccc2c1C(=O)OCc1cc(C)cc(O)c1O2 (stereo not drawn)	12.4	8.5	16.6	38.4*	15.1	-6.7	2.5	19.2

Screens as filed in PubChem BioAssay.
